TAR Tat displ = TAR RNA-Tat peptide displacers, HIV-1, primary screen, biochemical, FRET, FAM/TAMRA-labeled Tat | HIV-1 TAR RNA, Tat peptide displacement FRET; hits give high values | z-score (no concentration beside the values) | 100,000 compounds, 0.6% hits; active = z-score of 3 or more in at least 2 runs
CDC25B-CDK2 inh = primary biochemical HTRF screen for blockers of M-phase inducer phosphatase 2 binding to CDK2/cyclin A. P30305+P24941. HTRF CDC25B-CDK2/CyclinA binding, anti-His/anti-Flag; hits give high values. z-score (test concentration not listed). 94,000 compounds, 0.72% hits. AID 1259370, 2018; in the data active = z-score above about 3.2
The depositor's hits bear a star; · = no result given. Sampled rows, rich in hits. Any-hit rate of the full collection: about 0.9%.

SMILES	TAR Tat displ	CDC25B-CDK2 inh
COc1ccc(C2=NN3C(C2)c2ccccc2OC3c2ccncc2)cc1OC (stereo not given)	-0.61	-0.92
CC(Sc1nc2c(c(=O)[nH]1)CCCC2)C(=O)Nc1ccc(F)cc1 (stereo not given)	0.31	-1.13
CN[C@H]1CC[C@@H](c2ccc(Cl)c(Cl)c2)c2ccccc21	2.24	-2.21
COc1cc(C(=O)NCC(c2ccccc2)c2c[nH]c3ccccc23)cc(OC)c1OC (stereo not given)	·	1.17
Cn1c(=O)c(C(=O)O)nc2ccccc21	0.87	-1.76
C=CCOc1ccc(C2CC(=O)Nc3c2c(C)nn3-c2nncc(-c3ccc(F)cc3)n2)cc1 (stereo not given)	15.8*	-1.66
Cn1c(=O)c2c(c3ccccc31)OC(=O)CC2c1ccco1 (stereo not given)	14.2*	-0.48
N#CC1=C2SCN(C3CCCCC3)CN2C(=O)CC1c1ccccc1 (stereo not given)	2.13	-1.33
O=C1/C(=C\c2ccc(O)c(O)c2)Oc2c1ccc(O[C@@H]1O[C@H](CO)[C@@H](O)[C@H](O)[C@H]1O)c2O	16.1*	·
COC(=O)C1=C(C(=O)OC)SC(=C2C(=S)C(C)(C)Nc3cc(C)c(C)cc32)S1	2.24	-0.72
CCN(CC)C(=O)c1oc2ccccc2c1NC(=O)c1ccc2c(c1)OCO2	7.04*	·
CC(C)Cn1cc(NC(=O)Nc2cc(F)ccc2F)c2ccccc2c1=O	1.13	·
CC(/C=N/O)=N\Nc1ccccc1	·	-1.8
CC1=C(C(=O)OCC2CCCO2)C(c2ccccc2F)C2=C(CC(C)(C)CC2=O)N1 (stereo not given)	0.14	-0.72
COc1cc(O)c2c(c1)C(=O)c1cc(C)cc(O)c1C2=O	1.82	·
CCOC(=O)N1CCc2c(sc3c2C(=O)NC(c2ccc(O)c(OC)c2)N3)C1 (stereo not given)	0.09	2.92
CN1CCN(CCNC(=O)CCCN2C(=O)c3cccnc3Sc3ccccc32)CC1	0.35	·
Cc1ccc2c(=O)c(C(=O)c3ccc(F)cc3)c[nH]c2n1	-1.97	·
O=C1C(c2ccccc2)=C(Nc2ccc(Cl)cc2)c2ccccc21	2.99	-1.94
CCn1c(SCC(=O)Nc2nnc(C)s2)nnc1-c1cc2ccccc2o1	5.11*	·
CN1CCc2nc3sc(C(=O)c4ccc(Cl)cc4)c(N)c3cc2C1	-6.55	19.1*
COc1ccc2c(c1)c(=O)oc1cc3oc4c(c3cc12)CCCC4	3.69*	-0.98
COc1ccc(-c2nnc3c4cc5c(cc4n(Cc4ccccc4)cc2-3)OCCO5)cc1OC	0.88	2.05
Cc1c(Cl)cccc1N1CSC2=C(C#N)C(c3cccs3)CC(=O)N2C1 (stereo not given)	-0.6	7.9*
O=C(OC[C@H]1O[C@H](OC(=O)c2cc(O)c(O)c(OC(=O)c3cc(O)c(O)c(O)c3)c2)[C@H](OC(=O)c2cc(O)c(O)c(OC(=O)c3cc(O)c(O)c(O)c3)c2)[C@@H](OC(=O)c2cc(O)c(O)c(OC(=O)c3cc(O)c(O)c(O)c3)c2)[C@@H]1OC(=O)c1cc(O)c(O)c(OC(=O)c2cc(O)c(O)c(O)c2)c1)c1cc(O)c(O)c(OC(=O)c2cc(O)c(O)c(O)c2)c1	25.8*	·
SMILES	TAR Tat displ	CDC25B-CDK2 inh
COc1ccc(-n2nc3ccc(N)cc3n2)cc1Cl	16.1*	1.96
CCCC(O)(c1ccc(F)cc1)C(CN1CCOCC1)c1ccc(Cl)cc1 (stereo not given)	1.27	0.11
COc1cccc(Nc2nc(NCc3ccco3)nc3c2cnn3C)c1	0.43	·
Cc1ccc2[nH]c(=O)c(CN(C(C)C)S(=O)(=O)c3ccccc3)cc2c1	19.1*	-2.77
COc1cc(-c2coc3cc(OC)c(OC)c(OC)c3c2=O)cc(OC)c1OC	3.17	·
COc1ccc(C2CC(c3c(O)n(C)c(=O)n(C)c3=O)=Nc3ccccc3S2)cc1OC (stereo not given)	2.33	19.9*
COCCCNC(=O)CCCn1nc(C)n2c(cc3occc32)c1=O	1.48	-1.81
Cc1cc2c(=O)n(CC(=O)NCC(=O)O)cnc2s1	2.66	-1.13
CC1CCCN(S(=O)(=O)c2cccc(N)c2)C1 (stereo not given)	2.37	-1.14
CCc1nn(CC(=O)NCCCN(CC)CC)c(=O)c2cc3sc(C)cc3n12	1.57	-0.13
O=C(CN1C(=O)c2ccc([N+](=O)[O-])cc2C1=O)Nc1ccc2ccccc2c1	·	6.69*
Cc1ccc(-c2cc(C(=O)N(Cc3ccco3)Cc3sccc3C)no2)cc1C	1.07	0.32
Cc1nn2c(=O)cc(CSc3ccccc3NC(=O)c3ccco3)nc2s1	-0.08	·
CCCCNC(=O)CCCc1nc(-c2cccs2)no1	1.24	0.83
O=c1cc2nc(-c3ccco3)nc(SCc3cc(=O)n4nc(C5CCCCC5)sc4n3)n2[nH]1	3.34*	·
Nc1ccc(O)c(-c2nc3ccc(N)cc3s2)c1	35.9*	2.3
CN1CCN(C(=O)C2=CC(c3cccs3)=NS(=O)(=O)N2C)CC1	0.3	-1.92
COc1ccc2c(c1)OCC(Cc1ccc(OC)c(OC)c1)C2=O (stereo not given)	14.3*	·
CC(C)Nc1cc(N2CCCC2)c2noc3c2c1C(=O)c1ccccc1-3	-5.03	-1.66
CN1C(=O)CSc2ccc(NC(=O)Nc3cccnc3)cc21	0.7	19.4*
Cc1ccc(C2CC(=O)N3CN(C)CSC3=C2C#N)cc1 (stereo not given)	0.37	0.82
COc1ccc(-c2nnc3[nH]c(=O)n(C)c(=O)c3n2)cc1OC	8.16*	-2.67
O=C(O)c1ccc2c(c1)[C@@H]1C=CC[C@@H]1[C@H](c1ccccc1Br)N2	0.61	-0.76
CCOc1ccc(C2CC(=O)N3CN(C4CCCC4)CSC3=C2C#N)cc1 (stereo not given)	2.27	1.92
CCOC(=O)Cn1c(=O)oc2cc(S(=O)(=O)N3CCc4ccccc4C3)ccc21	0.58	-0.15
SMILES	TAR Tat displ	CDC25B-CDK2 inh
CCOC(=O)c1c(N)n(CCc2ccccc2)c2nc3ccccc3nc12	0.65	0.32
CC(=O)N1N=C(CSc2nc(C)cc(C)n2)OC1/C(C)=C/c1ccccc1 (stereo not given)	4.23*	·
NC[C@H](O)c1ccc(O)c(O)c1	27.3*	5.87*
N#CC1=C2SCN(c3cccc(Cl)c3)CN2C(=O)CC1c1cccc(F)c1 (stereo not given)	-1.66	8.39*
COC(=O)c1ccc2[nH]c3c(c2c1)CCCC3	·	-2.95
COCCNc1nc2c(S(=O)(=O)c3c(C)cc(C)cc3C)nnn2c2ccccc12	1.19	-1.59
CN1C(=O)CSc2ccc(NC(=O)NCc3ccc(F)cc3)cc21	-0.54	1.95
COc1ccc(CN2CSC3=C(C#N)C(c4ccc(F)cc4)CC(=O)N3C2)cc1 (stereo not given)	0.92	3.64*
NS(=O)(=O)c1ccc2nc(NC(=O)c3ccc(S(=O)(=O)N4CCOCC4)cc3)sc2c1	·	-1.56
CC(=O)N1CCc2c(C)cc(Cl)cc21	-0.84	-0.72
CCC(C)Cn1c(C)c2c(=O)n(-c3nc4ccccc4s3)[nH]c2cc1=O (stereo not given)	1.25	-1.52
Cc1ccc2c(=O)c(C(=O)O)c[nH]c2n1	19.6*	1.51
Cc1csc2nc(COc3ccccc3)cc(=O)n12	-0.35	-1.19
O=C(O)c1cnc[nH]1	·	3.86*
Brc1ccc(C(c2c[nH]c3ccccc23)c2c[nH]c3ccccc23)s1	·	16.2*

Compound activity from PubChem.
